According to PubChem BioAssay (EPA / NIEHS):
Where “and” joins values, the source holds several entries; their conditions need not be identical. Equal entries are not always repeated. Records with an inconclusive call do not appear. More than one record can exist for a structure, and the calls need not agree. Calls of active or inactive are those of the source. Rule for the calls: active = hit-call score of the fitted dose curve at least 0.9, where 1 is the maximum; inconclusive = response in the unintended direction; inactive = score below 0.9.

Target: Estrogen receptor beta (Homo sapiens) (UniProt Q92731)
Sequence (Q92731 whole entry, looked up): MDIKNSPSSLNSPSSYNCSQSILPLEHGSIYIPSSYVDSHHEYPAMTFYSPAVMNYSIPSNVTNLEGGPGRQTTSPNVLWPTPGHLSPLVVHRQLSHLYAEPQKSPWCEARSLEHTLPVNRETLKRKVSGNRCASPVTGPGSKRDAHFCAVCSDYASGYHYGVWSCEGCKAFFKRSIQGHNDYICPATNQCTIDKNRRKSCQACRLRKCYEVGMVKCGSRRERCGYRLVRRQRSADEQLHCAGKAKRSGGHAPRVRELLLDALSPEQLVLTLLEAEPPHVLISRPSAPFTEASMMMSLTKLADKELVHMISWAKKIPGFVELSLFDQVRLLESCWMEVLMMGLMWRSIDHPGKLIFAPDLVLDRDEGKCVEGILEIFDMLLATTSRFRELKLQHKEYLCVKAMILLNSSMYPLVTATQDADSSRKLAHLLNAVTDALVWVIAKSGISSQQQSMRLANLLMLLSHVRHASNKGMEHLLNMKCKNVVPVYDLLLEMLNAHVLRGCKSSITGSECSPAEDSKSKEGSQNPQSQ
Assay: OT_ER_ERbERb_0480: Odyssey Thera (OT) 8-hour HEK293T Protein-Complementation Assay for Estrogen Receptor-beta/-beta Homodimer (AID 2283357);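 note: active means signal gain over DMSO baseline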
Method in brief: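 ER-beta LBD homodimer PCA stably expressed in HEK293T; 8 h compound exposure, then formaldehyde fixation and Draq5 staining. Gain in nuclear/cytoplasmic fluorescence intensity versus DMSO vehicle, read on laser scanning cytometer.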

Row | Compound | AC50 | outcome
1 | CCCCCCCCOC(=O)c1ccc(O)cc1 | 8.39 µM (active) | 
2 | CCCCCCOc1ccc(O)cc1 | 11.9 µM (active) | 
3 | CC(C)(C)c1ccc(S)cc1 |  | inactive
4 | CCCCCCCCCOS(=O)(=O)O |  | inactive
5 | CC(=O)C1C(=O)C=C(C)OC1=O (centres undefined) |  | inactive
6 | O=C1OC2(c3ccc(O)cc3Oc3cc(O)ccc32)c2ccccc21 |  | inactive
7 | COc1ccccc1O |  | inactive
8 | CCC(=O)OC(C)(C)C1CC=C(C)CC1 (centres undefined) |  | inactive
9 | CC(O)CN (centres undefined) |  | inactive
10 | CCOCC(C)O (centres undefined) |  | inactive
11 | CCCCCC(=O)O[C@]1(C(C)=O)CC[C@H]2[C@@H]3CCC4=CC(=O)CC[C@]4(C)[C@H]3CC[C@@]21C |  | inactive
12 | CC(=O)CC(=O)N(C)C |  | inactive
13 | Cc1cccc(O)c1 |  | inactive

Target: Glucocorticoid receptor (Homo sapiens) (UniProt P04150)
Sequence (P04150 whole entry, looked up): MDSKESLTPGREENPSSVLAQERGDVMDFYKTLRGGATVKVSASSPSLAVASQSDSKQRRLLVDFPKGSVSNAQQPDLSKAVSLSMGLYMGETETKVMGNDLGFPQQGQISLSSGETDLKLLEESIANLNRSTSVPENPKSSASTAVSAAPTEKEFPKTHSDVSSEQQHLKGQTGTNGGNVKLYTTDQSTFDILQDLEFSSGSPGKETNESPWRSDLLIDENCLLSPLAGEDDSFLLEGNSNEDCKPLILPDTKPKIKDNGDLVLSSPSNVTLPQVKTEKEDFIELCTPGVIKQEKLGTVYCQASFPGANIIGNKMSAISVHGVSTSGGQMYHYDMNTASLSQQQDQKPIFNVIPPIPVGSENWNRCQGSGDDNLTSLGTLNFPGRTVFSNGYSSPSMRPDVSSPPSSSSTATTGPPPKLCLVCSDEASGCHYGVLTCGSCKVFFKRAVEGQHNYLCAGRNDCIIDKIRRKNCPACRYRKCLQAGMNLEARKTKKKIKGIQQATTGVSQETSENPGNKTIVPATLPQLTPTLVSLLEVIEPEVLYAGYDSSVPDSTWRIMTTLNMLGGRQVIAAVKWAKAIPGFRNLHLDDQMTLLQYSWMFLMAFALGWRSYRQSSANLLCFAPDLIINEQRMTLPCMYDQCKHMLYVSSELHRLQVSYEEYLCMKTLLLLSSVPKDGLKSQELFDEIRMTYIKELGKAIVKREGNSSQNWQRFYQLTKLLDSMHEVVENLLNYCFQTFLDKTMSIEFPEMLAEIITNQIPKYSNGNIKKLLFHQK
Assay: NVS_NR_hGR: NovaScreen (NVS) Nuclear Receptor Binding Assay for human Glucocorticoid Receptor (GR) (AID 2283363);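 for AC50: activity is loss of specific radioligand binding signal relative to DMSO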
Method in brief: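 Compounds first tested in duplicate at 25 uM, actives followed up in concentration series. Binding to extracted GR protein measured as competitive radioligand displacement, filter scintillation read 16 h post-dosing, normalised to DMSO.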

Row | Compound | AC50 | outcome
14 | O=S1(=O)CC(Cl)(Cl)C(Cl)(Cl)C1 | 25 µM (active) | 
15 | CCCCCCCCOC(=O)c1ccc(O)cc1 |  | inactive
16 | O=C1OC2(c3ccc(O)cc3Oc3cc(O)ccc32)c2ccccc21 | 25 µM (active) | 
17 | C#C[C@]1(O)CC[C@H]2[C@@H]3CCc4cc(O)ccc4[C@H]3CC[C@@]21C | 304 nM (active) and 305 nM (active) and 1.43 µM (active) | 
18 | CCCCCC(=O)O[C@]1(C(C)=O)CC[C@H]2[C@@H]3CCC4=CC(=O)CC[C@]4(C)[C@H]3CC[C@@]21C | 0.0187 µM (active) | 
19 | C[C@]12CC[C@@H]3c4ccc(O)cc4CC[C@H]3[C@@H]1CC[C@@H]2O | 384 nM (active) and 359 nM (active) | inactive
20 | CC1(C)CC(=O)CC(C)(C)N1 |  | inactive
21 | O=C(c1ccc(OCCN2CCCCC2)cc1)c1c(-c2ccc(O)cc2)sc2cc(O)ccc12 | 6.7 µM (active) [middle of 4 runs] | 
22 | C=CC(=O)OCC(CO)(COC(=O)C=C)COC(=O)C=C | 4.96 µM (active) | 

Target: Nuclear receptor subfamily 1 group I member 2 (Homo sapiens) (UniProt O75469)
Sequence (O75469 whole entry, looked up): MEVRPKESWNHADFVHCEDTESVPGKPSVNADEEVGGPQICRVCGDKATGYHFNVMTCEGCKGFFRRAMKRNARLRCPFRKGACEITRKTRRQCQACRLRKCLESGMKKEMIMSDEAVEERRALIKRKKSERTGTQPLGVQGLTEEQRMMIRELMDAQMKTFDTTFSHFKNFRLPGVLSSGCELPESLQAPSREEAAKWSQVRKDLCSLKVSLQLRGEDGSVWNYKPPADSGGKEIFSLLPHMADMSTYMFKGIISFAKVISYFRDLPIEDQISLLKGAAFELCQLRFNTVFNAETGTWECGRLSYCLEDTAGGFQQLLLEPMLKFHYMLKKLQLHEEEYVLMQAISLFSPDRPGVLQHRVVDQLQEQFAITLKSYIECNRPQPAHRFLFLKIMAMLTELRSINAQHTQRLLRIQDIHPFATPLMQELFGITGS
Assay: NVS_NR_hPXR: NovaScreen (NVS) Nuclear Receptor Binding Assay for human Pregnane X Receptor (PXR) (AID 2283365);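 note: a drop in FRET signal versus DMSO baseline means the compound binds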
Method in brief: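 Human PXR binding measured by TR-FRET in a cell-free format, 2 h exposure. Single-concentration duplicates at 25 uM preceded concentration-response retests of actives; endpoint fitted positively relative to DMSO, loss of signal indicating binding.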

Row | Compound | outcome | AC50
23 | CCCCCCOc1ccc(O)cc1 | inactive | 
24 | CCCCCCCCCCCCOCCOS(=O)(=O)O |  | 25 µM (active)
25 | CCCCCC(=O)O[C@]1(C(C)=O)CC[C@H]2[C@@H]3CCC4=CC(=O)CC[C@]4(C)[C@H]3CC[C@@]21C | inactive | 
26 | C[C@]12CC[C@@H]3c4ccc(O)cc4CC[C@H]3[C@@H]1CC[C@@H]2O | inactive | 
27 | CCC(C)(C)C1CCC(=O)CC1 | inactive | 
28 | O=C(c1ccc(OCCN2CCCCC2)cc1)c1c(-c2ccc(O)cc2)sc2cc(O)ccc12 |  | 1.7 µM (active) and 3.59 µM (active) and 1.46 µM (active)
